“And” between values parts separate entries of the source, which are not always exact repeats. Equal entries are not always repeated. The whole screen tested about 16,000 compounds, of which about 5,700 (36%) were called active. Roughly 24% stayed inconclusive and do not appear here. The list shows a part of the results. Unmarked numbers belong to inactive results. Calls follow the shape of the dose curve; as a rule, active = well fitted curve in the direction sought with a large enough effect; inconclusive = small, poorly fitted or top-dose-only effect, or effect the other way; inactive = no such curve, though single readings can be large or run the other way.
% is scaled to controls: 0 for no effect and ±100 for the full control effect.

Sequence of Cytochrome P450 1A2 (Homo sapiens) (P05177 whole entry, looked up): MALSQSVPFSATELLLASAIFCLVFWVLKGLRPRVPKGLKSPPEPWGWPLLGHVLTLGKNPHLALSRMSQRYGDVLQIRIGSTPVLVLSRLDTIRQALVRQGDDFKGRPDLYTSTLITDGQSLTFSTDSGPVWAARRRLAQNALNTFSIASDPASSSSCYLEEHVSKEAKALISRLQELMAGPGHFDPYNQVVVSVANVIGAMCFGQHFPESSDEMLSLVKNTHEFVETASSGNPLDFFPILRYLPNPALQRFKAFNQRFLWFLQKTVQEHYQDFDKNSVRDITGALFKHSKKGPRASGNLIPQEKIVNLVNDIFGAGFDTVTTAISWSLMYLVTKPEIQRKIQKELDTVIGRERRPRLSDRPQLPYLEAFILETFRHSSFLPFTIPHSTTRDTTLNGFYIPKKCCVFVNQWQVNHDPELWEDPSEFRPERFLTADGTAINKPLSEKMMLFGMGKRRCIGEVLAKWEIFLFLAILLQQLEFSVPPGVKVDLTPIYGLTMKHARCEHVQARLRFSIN

This assay has as its target Cytochrome P450 1A2 (Homo sapiens) (UniProt P05177). The assay is described as follows: Cytochrome panel assay with activity outcomes. The conditions noted are these: recombinant CYP, pro-luciferin dealkylation, luminescence, p450-cyp1a2; series mostly up to 57.1 µM.
As to `O=C1C(=O)N(c2cccc(Cl)c2)C(c2ccccc2[N+](=O)[O-])/C1=C(\O)c1ccccc1` (configuration not stated), the AC50 entry was “inactive”.
Still for that read-out and setting: under `CC(=O)OCC(=O)[C@@]1(O)CC[C@@H]2[C@H]3CCC4=CC(=O)C=C[C@]4(C)[C@]3(F)[C@@H](O)C[C@@]21C` stands “inactive”; under `CCc1nnc(NC(=O)CCC(=O)NCc2ccccc2OC)s1`, “inactive”.
On the same count and under the same terms, next, `COc1cccc(-c2cc(NCc3ccc(OC)cc3OC)ncn2)c1`: 2 µM (active); `COC(=O)[C@@]1(Cc2ccc(F)cc2)[C@H]2c3cc(C(=O)N(C)C)n(CCCNc4ccc(C(F)(F)F)cc4Cl)c3C[C@H]2CN1C(=O)c1ccccc1`: “inactive”; `Cc1c(NC(=O)CN2CCN(c3ccccc3)CC2)c(=O)n(-c2ccccc2)n1C`: “inactive”.
Still for that read-out and setting: under `CCOC(=O)C1=C(C)N=C2c3ccccc3C(=O)C2C1c1ccc(Cl)cc1` (configuration not stated) stands 3.16 µM (active); under `CCOC(=O)c1c(NC(=O)/C=C/c2ccc3c(c2)OCO3)sc(C)c1C`, “inactive”.
`CN(C)c1ccccc1CN1CCCN(Cc2ccccc2N(C)C)C1c1ccncc1`: the activity, negative = inhibition was 3.06% [at 11.4 µM].
Consider `COC(=O)[C@@H]1C[C@H]1[C@@H](NC(=O)c1cnccn1)c1ccccc1`, for which the AC50 is 12.6 µM (active).
Turning to `Cc1nc2cnc(Nc3ccccc3)nc2n(C)c1=O`, the AC50 was 1.26 µM (active).
As for `COc1ccc2nc(SCC(=O)Nc3ccc4c(c3)OCCO4)[nH]c2c1`, the AC50 was 5.62 µM (active).
The same measure, in the same setting: under `COc1ccccc1-c1cncnc1NCc1cccc(C)c1` stands 5.01 µM (active); under `N#CCCSC(=S)[C@H]1CCCC1=N`, 3.16 µM (active).
On the same count and under the same terms, under `C[C@@H]1O[C@@H](n2cc(F)c(=O)[nH]c2=O)[C@H](O)[C@@H]1O` stands “inactive”; under `Cc1ccccc1NC(=O)c1cnc(Nc2nc3ccccc3s2)nc1C`, “inactive”.
For `C=C(C)CNCCN`, the activity, negative = inhibition was 2.24% [at 2.29 µM].
With `CCOC(=O)c1ccc(NC(=O)Nc2ccc3c4c(cccc24)C(=O)N3CC)cc1`, the AC50 was 1.58 µM (active).
Consider `CC(C)n1cc(/C=C2/SC(=O)N(CC(=O)Nc3ccc4c(c3)OCO4)C2=O)c2ccccc21`, for which the AC50 result is “inactive”.
Regarding `CCOC(=O)c1oc2nc(CC(C)C)c3c(c2c1N)CCC3`, the AC50 is 0.891 µM (active).
The same measure, in the same setting: next, `NC(=O)CSc1nc2sc(-c3ccccc3)cc2c(=O)n1N`: 5.01 µM (active).
For `CCOc1ccc(NCc2nnc(SCc3ccccc3Cl)n2-c2ccccc2)cc1`, the AC50 was 7.08 µM (active).
Same read-out and setting: next, `COc1ccc(C(=O)N2CCC3(CCCN(Cc4ccccc4)C3)CC2)cc1`: “inactive”; `CC(C)C[C@H](NC(=O)[C@@H](O)[C@@H](N)Cc1ccccc1)C(=O)O`: “inactive”; `O=C(c1ccco1)N1CCC2(CC1)CN(c1ccccn1)C2`: “inactive”.
`CCOC(=O)CSc1n[nH]c(NC(=O)c2ccccc2)n1`: the AC50 was 10 µM (active).
For the compound `CC(=O)C1=C(O)C=C(c2ccco2)CC1c1ccco1` (configuration not stated), the AC50 is 5.01 µM (active).
Same read-out and setting: next, `c1ccc2c(-c3c[nH]c4ccccc34)c3ccccc3nc2c1`: 3.16 µM (active).
Still for that read-out and setting: next, `Cc1ccc2nc(-c3ccc(NC(=O)Cc4cccs4)cc3)[nH]c2c1`: 0.631 µM (active); `O=C(c1csnn1)N1CCC[C@@]2(CCN(c3ccncc3)C2)C1`: “inactive”.
As to `Cc1cccc(CNc2cc(-c3cccc(NS(C)(=O)=O)c3)ncn2)c1`, the AC50 was 10 µM (active).
`C=CCn1cc(/C=N\NC(=O)c2cc3c(ccc4ccccc43)o2)c2ccccc21`: the AC50 is 1 µM (active).
Turning to `O=C1CC(c2ccccc2)Cc2nc(N3CCc4ccccc4C3)ncc21` (configuration not stated), the AC50 was 3.55 µM (active).
Turning to `CSC(=N)N`, the AC50 result was “inactive”.
In the case of `COc1ccccc1Cn1c(=S)[nH]c2cc(C(=O)N3CCN(C)CC3)ccc2c1=O`, the AC50 entry is “inactive”.
On the same count and under the same terms, under `O=C(N/C(=C/c1ccc(Br)cc1)c1nc2ccccc2[nH]1)c1ccco1` stands 7.08 µM (active).
Turning to `O=c1c2ccccc2c(-c2ccccc2)nn1-c1ccc(Cl)c(Cl)c1`, the AC50 was 0.126 µM (active).
Regarding `Cc1ccc(N=Nc2c(O)c3ccccc3[nH]c2=O)c(S(=O)(=O)N(C)C)c1`, the activity, negative = inhibition was -14.6% [at 2.29 µM].
Turning to `COc1ccc(C2C(C(=O)N3CCOCC3)c3ccccc3C(=O)N2c2ccc(OC)cc2)cc1` (configuration not stated), the AC50 entry was “inactive”.
Still for that read-out and setting: under `O=C1CC(=Nc2ccccc2)NN1c1ccccc1` stands 6.31 µM (active).
As to `COc1ccc(NC(=O)N2CC3(CCN(C(=O)c4cnccn4)CC3)C2)cc1`, the AC50 entry was “inactive”.
On the same count and under the same terms, under `COc1cccc(=O)c2c(C)n(-c3cc(C)cc(C)c3)c(C)c12` stands 10 µM (active); under `Cc1oc(=O)c(NC(=O)c2ccccc2)cc1C(=O)c1ccccc1`, 12.6 µM (active); under `COC(=O)c1ccc(NC(=O)N2CCC(O)(c3cccnc3)CC2)cc1`, “inactive”.
Consider `N#Cc1cccc(C(c2nnnn2C2CCCC2)N2CCCCCC2)c1` (configuration not stated), for which the AC50 entry was “inactive”.
In the case of `O=C(O)C[C@H](Cc1ccccc1Cl)C(=O)O`, the activity, negative = inhibition was -17.6% [at 11.4 µM].
With `COc1cc2c3c(c1OC)C1(C=CC(=O)C=C1)CC3N(C(=O)c1ccccc1)CC2` (configuration not stated), the AC50 result was “inactive”.
As to `Cc1ccc(CN2C(=O)CCC2C(=O)NCc2cccnc2)cc1` (configuration not stated), the AC50 entry was “inactive”.
Still for that read-out and setting: under `CN(c1ccc(C(=O)NCC2CCCO2)cc1)S(=O)(=O)c1ccccc1` (configuration not stated) stands “inactive”; under `CC1(C)CCC2=C(O1)c1ccccc1C(=O)C2=O`, 3.98 µM (active).
Consider `Cc1c(NC(=O)Nc2c(Cl)cccc2Cl)c(=O)n(-c2ccccc2)n1C`, for which the activity, negative = inhibition was -6.85% [at 11.4 µM].
Consider `CN(C(=O)CC(NC(=O)c1ccccc1)(c1ccccc1)c1ccccc1)c1ccccc1`, for which the AC50 entry is “inactive”.
Still for that read-out and setting: next, `CC(C)[C@H]1C(=O)C(C(N)=O)=C(O)[C@]2(O)C(=O)C3=C(O)c4c(O)ccc(N(C)C)c4C[C@H]3C[C@@H]12`: “inactive”.
Turning to `C/C(=N/O)c1ccc2cc(Br)c3ccccc3c2c1`, the activity, negative = inhibition is -13.6% [at 2.29 µM].
Take `C#CCCCO/N=C1/C[C@@H](O)[C@@H](O)[C@@H]2[C@@H]3C(=O)N(C4CCCCC4)C(=O)[C@H]3CC[C@H]12`: the activity, negative = inhibition is 7.63% [at 11.4 µM].
For `COc1cc(NC(=O)c2c(F)cccc2F)nc(OC)n1`, the AC50 was 20 µM (active).
Same read-out and setting: under `COc1ccccc1CNc1ncnc2ccc(-c3ccc(N(C)C)cc3)cc12` stands 0.794 µM (active).
Same read-out and setting: under `O=C(c1csnn1)N1CCC2(CC1)CN(c1ccccc1)C2` stands “inactive”.
The same measure, in the same setting: next, `Cc1nc2ccccc2n1CC(=O)N/N=C\c1ccccn1`: “inactive”.
Take `O=C1C[C@@H](O)[C@@H](O)[C@@H]2[C@H]3C(=O)N(c4ccc(F)cc4F)C(=O)[C@@H]3CC[C@@H]12`: the activity, negative = inhibition is -7.03% [at 11.4 µM].
On to `CCCN(CCC)CCCNS(=O)(=O)c1cc(Br)cc2c1N(C(C)=O)CC2`, for which the AC50 result is “inactive”.
Regarding `O=C(O)C1C2CCC(C2)C1C(=O)NCc1ccco1` (configuration not stated), the AC50 result is “inactive”.
Still for that read-out and setting: under `CN(CCc1ccccn1)Cc1ccc(Cl)cc1Cl` stands 7.08 µM (active); under `COC(Cc1nnc(SC)n1-c1ccc(Cl)cc1)OC`, “inactive”.
Still for that read-out and setting: next, `c1ccc(-c2nccc(-c3ccc(-n4cnc5ccccc54)cc3)n2)nc1`: 10 µM (active); `Nc1ccc(S(=O)(=O)Nc2ccc(Cl)nn2)cc1`: “inactive”.
As to `N#Cc1ccc(CN2CCC3(CC2)CCN(C(=O)c2csnn2)CC3)cc1`, the AC50 entry is “inactive”.
On the same count and under the same terms, under `COc1cc(Br)c(C(C)NC(=O)c2cccc(Br)c2)cc1OC` (configuration not stated) stands 12.6 µM (active); under `Nc1nc2c(ncn2COCCO)c(=O)[nH]1`, “inactive”.
In the case of `Cc1nc2ccccn2c1/C(O)=C1\C(=O)C(=O)N(CCN2CCOCC2)C1c1cccnc1` (configuration not stated), the AC50 result was “inactive”.
As to `Cc1ccc2c(c1)N(CC(=O)NC1CCC(C)CC1)C(=O)CO2` (configuration not stated), the AC50 result was “inactive”.
On the same count and under the same terms, next, `Cc1ccc(/C=C2\OC(=O)c3ccccc32)cc1`: 0.794 µM (active); `O=C(O)COC(=O)Cc1ccccc1Nc1c(Cl)cccc1Cl`: “inactive”; `OCCN(Cc1ccccc1)Cc1cccc(Cl)c1Cl`: 5.62 µM (active).
Still for that read-out and setting: under `CCNS(=O)(=O)c1ccc(NC(=O)c2cc(C(F)(F)F)nn2C)cc1` stands “inactive”.
With `CN(C)c1ccc(-c2nc(NC3CCNCC3)c3ccccc3n2)cc1`, the AC50 is 15.8 µM (active).
Same read-out and setting: under `CC(C)Oc1ccc(/C(O)=C2/C(=O)C(=O)N(Cc3cccnc3)C2c2ccco2)cc1` (configuration not stated) stands “inactive”.
Same read-out and setting: next, `CC1=NN(C(=O)c2ccncc2)C(=O)[C@@H]1N=Nc1ccc2ccccc2c1`: 0.158 µM (active).
The same measure, in the same setting: under `CCNc1ncc2nc(-c3ccc(OC)cc3)c(=O)n(Cc3ccc(F)cc3)c2n1` stands “inactive”; under `O=C(OCCN1CCCCC1)c1c[nH]c2ccccc12`, 12.6 µM (active) and 15.8 µM (active); under `CCCSc1nnc(CSc2nc3nc(C)cc(C)n3n2)o1`, “inactive”.
For the compound `Clc1ccccc1-c1ccc2ncnc(N3CCNCC3)c2c1`, the half-maximal activity concentration (AC50) is 2 µM (active).
Turning to `C#CCSc1nnc(-c2sc(-c3ccccc3)nc2C)n1C`, the AC50 is 4.47 µM (active).
On the same count and under the same terms, under `CC(C)N(CCNC(=O)C1CCN(S(=O)(=O)N2CCOCC2)CC1)Cc1ccccc1` stands “inactive”.
Still for that read-out and setting: under `COc1ccc2[nH]cc(CCNc3ncncc3-c3c(C)noc3C)c2c1` stands 12.6 µM (active); under `CCC(=O)Nc1cccc(-c2nnc(-c3cccc(NC(=O)CC)c3)o2)c1`, “inactive”; under `COc1cccc(N2CCN(C(=O)Nc3ccc4c(c3)NC(=O)CO4)CC2)c1`, “inactive”.
On the same count and under the same terms, under `CCn1c(SCC(=O)OC)nnc1C1CCCCC1` stands “inactive”; under `O=C(O)c1ccc(SSc2ccc(C(=O)O)cn2)nc1`, 3.16 µM (active); under `CNc1ncc(C(=O)c2ccccc2)s1`, 4.47 µM (active).
On to `Cc1cc2nc3[nH]c4c(Cl)cc(Cl)cc4c3nc2cc1C`, for which the AC50 was 0.631 µM (active).
Same read-out and setting: next, `O=c1[nH]c(=O)n(Cc2ccco2)c2c1C(C(F)(F)F)(C(F)(F)F)N=C(CCC1CCCCC1)N2`: “inactive”.
The same measure, in the same setting: under `Nc1ccn([C@@H]2CC[C@H](CO)O2)c(=O)n1` stands “inactive”; under `Cc1cccc(C)c1NC(=O)/C(C#N)=C/c1cccs1`, 12.6 µM (active); under `CCOC(=O)C1CCCN(c2ncnc3c2cnn3-c2cccc(C)c2)C1` (configuration not stated), 14.1 µM (active).
For `CCOc1ccc(N2C(=O)CN=C2Nc2ccccc2Cl)cc1`, the AC50 entry was “inactive”.
In the case of `CSc1nc(Oc2ccc(F)cc2)c2ccccc2n1`, the AC50 was 0.794 µM (active).

The term AC50 denotes the midpoint of the concentration-response curve, whichever way the signal moves.
